The record followed here is ChEMBL document CHEMBL3988442, “University of Dundee, Small-Polar-MMV Screening Library” (2021).

Structures are written as SMILES.

This assay has as its target T1, Aspartate--tRNA(Asp/Asn) ligase (Mycobacterium tuberculosis (strain ATCC 25618 / H37Rv)) (UniProt P9WFW3).
T1 sequence (whole entry): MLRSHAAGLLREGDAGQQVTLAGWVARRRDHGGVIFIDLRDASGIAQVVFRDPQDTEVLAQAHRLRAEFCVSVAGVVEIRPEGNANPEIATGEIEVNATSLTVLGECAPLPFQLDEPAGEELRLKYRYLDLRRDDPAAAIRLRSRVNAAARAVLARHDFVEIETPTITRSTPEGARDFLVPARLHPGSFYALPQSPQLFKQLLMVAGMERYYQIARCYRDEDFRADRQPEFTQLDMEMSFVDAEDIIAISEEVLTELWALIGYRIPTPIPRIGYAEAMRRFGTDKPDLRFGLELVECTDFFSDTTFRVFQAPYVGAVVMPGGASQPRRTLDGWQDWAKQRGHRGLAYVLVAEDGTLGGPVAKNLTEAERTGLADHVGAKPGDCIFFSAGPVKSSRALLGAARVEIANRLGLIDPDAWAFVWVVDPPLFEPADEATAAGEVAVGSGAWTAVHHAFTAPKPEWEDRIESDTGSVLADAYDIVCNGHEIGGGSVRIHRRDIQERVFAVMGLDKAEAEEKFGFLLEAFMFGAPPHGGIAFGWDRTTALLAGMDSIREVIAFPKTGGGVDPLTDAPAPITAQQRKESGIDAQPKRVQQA
Briefly: Assay for Asp RNA synthetase-1 from Mycobacterium tuberculosis. It counts as functional. Further details: scale not given: in the data most compounds retested in dose-response had high values. As to conditions: 30 µM.
Consider `CCN(C)c1ccc(C(=O)N(CCOC)Cc2ccccn2)cc1`, for which the Percent Effect was determined as 2.13%.
The result for `Cc1cc(N2CCN(Cc3ccc(C)o3)CC2)cc(C)n1` reads -1.34%; that for `CCn1nc(C)c(CCn2ccnc2-c2cc3n(n2)CCCNC3)c1C`, -1.76%.
Under `O=C1N(Cc2ccccc2F)CCCC12CCN(C1CCSCC1)C2` (stereo not given) stands -2.75%.
Under `Cc1cccc(CN2C[C@H]3OC(=O)N(CCCN4CCOCC4)[C@H]3C2)n1` stands -2.42%.
Turning to `CC(O)CN1CCN(C(=O)c2cnn(-c3ccc(Cl)cc3)c2)CC1` (stereo not given), the Percent Effect is -5.67%.
With `Cc1nccn1CCC1CCCCN1C(=O)c1ccc2[nH]nnc2c1` (stereo not given), the Percent Effect was 1.02%.
In the case of `O=C(NC1(c2nnn(CCO)n2)CCCC1)c1ccccc1`, the Percent Effect is -6.13%.
The result for `CCOC1CCN(C(=O)c2c(Cl)c3ccccc3n2C)CC1` reads -2.01%; that for `CCCC(=O)NCc1cc(Br)c(OC)c(OC)c1`, -0.862%.
Under `O=C(O)c1ccc(F)c(S(=O)(=O)Nc2ccc(-n3cccn3)c(Cl)c2)c1` stands -5.11%.
In the case of `CC(C)SCC(=O)N1CCc2c(nc(N(C)C)nc2N(C)C)C1`, the Percent Effect is -3.12%.
Turning to `Cc1cc(C)n(CC2CCCCN2CC(=O)Nc2nncs2)n1` (stereo not given), the Percent Effect was -0.218%.
For the compound `COCc1nc(CN2CCC3(CCCO3)CCC2=O)no1` (stereo not given), the Percent Effect is -3.94%.
In the case of `CN(CCO)C(=O)c1coc(CN2CCN(c3ccccc3F)CC2)n1`, the Percent Effect was -3.46%.
The result for `CC(NC(=O)Cn1cccn1)c1cccnc1` (stereo not given) reads -1.34%.
Under `CCCS(=O)(=O)N1C[C@H]2OC(=O)N(CCc3cccc(Cl)c3)[C@H]2C1` stands -4.26%; under `O=C(c1cncc(N2CCC(O)(CO)CC2)n1)N1CCCC1`, -3.27%; under `CCN(CC(=O)NC)C(=O)Cc1nc(-c2ccco2)oc1C`, -4.7%.
`c1cnn(CC2CCCCN2c2ncnc3sccc23)c1` (stereo not given): the Percent Effect is 2.59%.
On to `Cc1ccc(C#N)c(N2CCC(c3nccn3Cc3cscn3)CC2)n1`, for which the Percent Effect was determined as 2.26%.
The result for `COc1nc(C)c(C(=O)N(C)Cc2nc(-c3ccccn3)no2)s1` reads 1.83%; that for `Cc1ccc(C(NC(=O)[C@H]2CC[C@@H](O)CC2)c2cccnc2)cc1C` (stereo not given in full), -3.21%; that for `COc1c(CNC2CCc3c(Cl)cccc32)c(C)nn1C` (stereo not given), -1.71%.
Regarding `CN(Cc1ccccc1)C1(C(=O)O)Cc2ccccc2C1`, the Percent Effect is -1.53%.
Turning to `FC(F)(F)C1CCCn2c(CNCc3ccsc3)nnc21` (stereo not given), the Percent Effect is -1.78%.
As for `COc1cccc(CN(C)C(=O)CN2CCN(CCO)CC2)c1`, the Percent Effect is -0.747%.
Regarding `Cc1nn(C)c(Cl)c1C1CCCN1c1ncnc2sccc12` (stereo not given), the Percent Effect is -2.03%.
Under `Cc1nccn1CCC1CCCCN1Cc1ccc(N(C)C)nc1` (stereo not given) stands 2.17%.
The result for `COc1cccc(S(=O)(=O)CCN2CCCCC2)c1` reads 3.32%; that for `O=C1N(Cc2ccc(F)c(F)c2)CCCC12CCN(C1CCSCC1)C2` (stereo not given), -5.55%.
Turning to `CC(C)c1noc(CN2CCC3(CCCO3)CCC2=O)n1` (stereo not given), the Percent Effect is -1.21%.
Under `COCc1nc2n(n1)CCCC2Nc1nc(C2CC2)ns1` (stereo not given) stands 0.0804%; under `NC(=O)CN1CC2(CCC1=O)CCN(Cc1cc(F)ccc1Cl)CC2`, 0.126%; under `Cc1ccc(N2CCCC(N(C)Cc3cc(C)no3)C2)nn1` (stereo not given), -1.94%.
The result for `CN1C(=O)C(c2ccccc2)CC12CCN(CCOCCO)CC2` (stereo not given) reads -1.23%.
For the compound `CCCC(NC(=O)c1cc(C)n(C2CC2)c1C)c1nnn[nH]1` (stereo not given), the Percent Effect was -0.908%.
As for `CN(CC1(O)CCCN(CCC2CCCCC2)C1=O)C1CCOCC1` (stereo not given), the Percent Effect was 0.172%.
For the compound `CCC(=O)NCc1cc(Br)c(OC)c(OC)c1`, the Percent Effect is -1.55%.
The result for `COCCN(C)CC(=O)N1C[C@H]2CC[C@@H]1CN(C(=O)c1ccncc1)C2` reads -1.85%.
